# Results published in PMC4081100, “A DNA-binding-site landscape and regulatory network analysis for NAC transcription factors in Arabidopsis thaliana”.
# How the values were obtained:
# Assay in all cases: universal protein binding microarray (PBM); transcription factors of Arabidopsis thaliana; high values mean tight binding
# GST-ANAC092(1-176) = target: T1, GST-ANAC092(1-176) (Arabidopsis thaliana, UniProt Q9FKA0 1-176); details: protein: recombinant; tags: GST; chain copies: 2; dsDNA, one strand shown
# T1 sequence: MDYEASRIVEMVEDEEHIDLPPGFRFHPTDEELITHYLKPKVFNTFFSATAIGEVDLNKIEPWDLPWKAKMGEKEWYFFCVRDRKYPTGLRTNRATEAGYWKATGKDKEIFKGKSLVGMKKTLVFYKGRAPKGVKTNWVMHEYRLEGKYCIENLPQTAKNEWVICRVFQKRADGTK
# Outline: (§1)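 Protein amounts were determined by A280 or anti-GST western blot after glutathione–Sepharose 4B purification of GST-tagged proteins induced in cells, with zinc acetate included for zinc-finger proteins. Duplicate runs at 200 to 500 nM final were done on custom all-10-mer Agilent 4 × 180K arrays made double-stranded by primer extension. The normalised enrichment score (E-score) over gapped and ungapped 8-mers is the measure of binding.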
# GST-NTL6(1-168) = GST-NTL6(1-168) (Arabidopsis thaliana, UniProt Q9SCK6 1-168); details: protein: recombinant; tags: GST; chain copies: 2; dsDNA, one strand shown
# GST-NTL6(1-168), sequence (Q9SCK6 1-168): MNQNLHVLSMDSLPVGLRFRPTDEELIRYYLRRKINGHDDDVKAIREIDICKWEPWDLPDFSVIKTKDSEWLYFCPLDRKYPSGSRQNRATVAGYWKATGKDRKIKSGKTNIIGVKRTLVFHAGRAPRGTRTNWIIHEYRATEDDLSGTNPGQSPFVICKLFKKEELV
# Outline: as §1
# GST-ANAC019 NAC domain = target: T2, GST-ANAC019 NAC domain (Arabidopsis thaliana, UniProt Q9C932 14-162); details: protein: recombinant; tags: GST; chain copies: 2; dsDNA, one strand shown
# T2 sequence: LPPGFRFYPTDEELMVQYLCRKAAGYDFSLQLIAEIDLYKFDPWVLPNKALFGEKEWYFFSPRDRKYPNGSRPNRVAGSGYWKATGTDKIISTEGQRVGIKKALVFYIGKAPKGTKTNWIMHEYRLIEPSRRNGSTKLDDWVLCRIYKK
# Outline: as §1
# GST-ANAC055(1-171) = target: T3, GST-ANAC055(1-171) (Arabidopsis thaliana, UniProt Q9LDY8 1-171); details: protein: recombinant; tags: GST; chain copies: 2; dsDNA, one strand shown
# T3 sequence: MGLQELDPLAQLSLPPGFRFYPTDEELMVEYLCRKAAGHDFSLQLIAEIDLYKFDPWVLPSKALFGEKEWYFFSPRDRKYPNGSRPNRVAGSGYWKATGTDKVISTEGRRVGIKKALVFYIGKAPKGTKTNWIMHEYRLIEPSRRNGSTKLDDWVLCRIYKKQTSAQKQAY
# Outline: as §1
# GST-ATAF1 NAC domain = target: T4, GST-ATAF1 NAC domain (Arabidopsis thaliana, UniProt Q39013 7-158); details: protein: recombinant; tags: GST; chain copies: 2; dsDNA, one strand shown
# T4 sequence: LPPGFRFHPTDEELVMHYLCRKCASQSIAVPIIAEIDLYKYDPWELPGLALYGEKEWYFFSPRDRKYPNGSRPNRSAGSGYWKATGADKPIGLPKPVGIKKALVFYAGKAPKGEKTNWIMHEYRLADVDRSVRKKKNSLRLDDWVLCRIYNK
# Outline: as §1
# [1] = target: T5, GST-ANAC092(1-285) full length (Arabidopsis thaliana, UniProt Q9FKA0 1-285); details: protein: recombinant; tags: GST; chain copies: 2; dsDNA, one strand shown
# T5 sequence: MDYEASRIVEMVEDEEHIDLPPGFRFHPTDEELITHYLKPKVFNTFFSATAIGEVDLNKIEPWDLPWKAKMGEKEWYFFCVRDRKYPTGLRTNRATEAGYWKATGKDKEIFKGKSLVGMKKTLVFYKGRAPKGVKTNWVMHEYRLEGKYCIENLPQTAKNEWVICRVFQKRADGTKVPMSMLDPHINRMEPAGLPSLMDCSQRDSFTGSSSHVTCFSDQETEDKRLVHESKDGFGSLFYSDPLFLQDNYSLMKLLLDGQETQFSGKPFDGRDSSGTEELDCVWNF
# Outline: as §1
# GST-NAP(1-166) = target: T6, GST-NAP(1-166) (Arabidopsis thaliana, UniProt O49255 1-166); details: protein: recombinant; tags: GST; chain copies: 2; dsDNA, one strand shown
# T6 sequence: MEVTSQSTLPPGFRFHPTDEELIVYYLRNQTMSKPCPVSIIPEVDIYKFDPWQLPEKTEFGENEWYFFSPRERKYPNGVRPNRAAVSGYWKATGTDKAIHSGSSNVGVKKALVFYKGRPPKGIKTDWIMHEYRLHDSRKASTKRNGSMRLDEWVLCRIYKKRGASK
# Outline: as §1
# GST-NST2(1-184) = target: T7, GST-NST2(1-184) (Arabidopsis thaliana, UniProt Q9M274 1-184); details: protein: recombinant; tags: GST; chain copies: 2; dsDNA, one strand shown
# T7 sequence: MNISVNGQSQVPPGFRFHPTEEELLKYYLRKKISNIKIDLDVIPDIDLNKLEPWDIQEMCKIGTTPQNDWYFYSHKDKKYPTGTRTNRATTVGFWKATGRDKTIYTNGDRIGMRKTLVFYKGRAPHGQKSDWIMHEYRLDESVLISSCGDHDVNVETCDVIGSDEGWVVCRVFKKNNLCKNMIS
# Outline: as §1
# GST-NTL8 NAC domain = target: T8, GST-NTL8 NAC domain (Arabidopsis thaliana, UniProt Q9XIN7 14-156); details: protein: recombinant; tags: GST; chain copies: 2; dsDNA, one strand shown
# T8 sequence: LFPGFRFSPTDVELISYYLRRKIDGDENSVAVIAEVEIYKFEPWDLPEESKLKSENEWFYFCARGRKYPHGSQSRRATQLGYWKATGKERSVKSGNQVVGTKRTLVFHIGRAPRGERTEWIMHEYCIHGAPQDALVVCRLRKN
# Outline: as §1
# GST-SND1(1-203) = target: T9, GST-SND1(1-203) (Arabidopsis thaliana, UniProt Q9LPI7 1-203); details: protein: recombinant; tags: GST; chain copies: 2; dsDNA, one strand shown
# T9 sequence: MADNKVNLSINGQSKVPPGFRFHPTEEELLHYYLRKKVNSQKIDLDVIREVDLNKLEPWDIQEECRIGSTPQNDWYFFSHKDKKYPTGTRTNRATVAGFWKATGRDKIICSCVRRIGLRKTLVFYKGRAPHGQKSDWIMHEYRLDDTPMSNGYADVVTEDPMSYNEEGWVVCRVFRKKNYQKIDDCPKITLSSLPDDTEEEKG
# Outline: as §1
# GST-VND3 NAC domain = target: T10, GST-VND3 NAC domain (Arabidopsis thaliana, UniProt Q9FH59 12-162); details: protein: recombinant; tags: GST; chain copies: 2; dsDNA, one strand shown
# T10 sequence: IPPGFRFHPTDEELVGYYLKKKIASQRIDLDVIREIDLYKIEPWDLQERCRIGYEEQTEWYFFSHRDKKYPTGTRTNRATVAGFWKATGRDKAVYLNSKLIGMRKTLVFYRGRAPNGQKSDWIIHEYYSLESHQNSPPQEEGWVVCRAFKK
# Outline: as §1
# GST-VND7 NAC domain = target: T11, GST-VND7 NAC domain (Arabidopsis thaliana, UniProt Q9C8W9 9-158); details: protein: recombinant; tags: GST; chain copies: 2; dsDNA, one strand shown
# T11 sequence: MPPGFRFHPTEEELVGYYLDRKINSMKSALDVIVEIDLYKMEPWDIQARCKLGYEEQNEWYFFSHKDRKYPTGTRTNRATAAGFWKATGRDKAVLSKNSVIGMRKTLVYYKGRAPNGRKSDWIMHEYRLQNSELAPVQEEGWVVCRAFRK
# Outline: as §1
# GST-WRKY1(266-371) = GST-WRKY1(266-371) (Arabidopsis thaliana, UniProt Q9SI37 266-371); details: protein: recombinant; tags: GST; dsDNA, one strand shown
# GST-WRKY1(266-371), sequence (Q9SI37 266-371): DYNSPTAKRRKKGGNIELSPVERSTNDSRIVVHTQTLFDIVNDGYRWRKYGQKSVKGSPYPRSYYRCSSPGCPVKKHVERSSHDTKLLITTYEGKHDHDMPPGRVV
# Outline: as §1
Sequence,binding signal (GST-ANAC092(1-176)) [E-score],binding signal (GST-NTL6(1-168)) [E-score],binding signal (GST-ANAC019 NAC domain) [E-score],binding signal (GST-ANAC055(1-171)) [E-score],binding signal (GST-ATAF1 NAC domain) [E-score],binding signal [1] [E-score],binding signal (GST-NAP(1-166)) [E-score],binding signal (GST-NST2(1-184)) [E-score],binding signal (GST-NTL8 NAC domain) [E-score],binding signal (GST-SND1(1-203)) [E-score],binding signal (GST-VND3 NAC domain) [E-score],binding signal (GST-VND7 NAC domain) [E-score],binding signal (GST-WRKY1(266-371)) [E-score]
AGACGTGA,0.217,0.0777,0.425,0.368,0.356,0.272,0.223,0.157,0.116,0.25,0.358,0.348,0.116
ATTACGTA,0.459,0.201,0.474,0.438,0.404,0.449,0.47,0.331,0.134,0.44,0.468,0.458,0.0642
CTACGTTA,0.323,0.0691,0.152,0.144,0.228,0.382,0.135,0.335,,0.478,0.24,0.164,0.0835
AGACGCAA,0.453,0.0768,0.222,0.246,0.262,0.462,0.433,0.242,0.107,0.265,0.295,0.276,0.0554
GACGTAAC,0.354,0.088,0.355,0.369,0.268,0.4,0.409,0.24,0.204,0.392,0.367,0.296,0.152
ACGCAAAG,0.455,0.102,0.273,0.228,0.256,0.452,0.295,0.331,0.19,0.407,0.374,0.346,0.16
CTTACCCC,0.192,0.322,0.132,0.191,0.0855,0.179,0.096,0.175,0.405,0.198,0.101,0.149,0.0524
ACGTAAAA,0.366,0.161,0.336,0.331,0.35,0.406,0.326,0.312,0.0957,0.436,0.368,0.344,0.0914
TTACGTAA,0.476,0.171,0.479,0.478,0.465,0.469,0.484,0.433,0.411,0.484,0.483,0.481,0.0521
CAAGGAAA,0.231,0.31,0.165,0.147,0.167,0.241,0.0952,0.189,0.46,0.242,0.202,0.181,0.0889
ACACGACA,0.421,0.0953,0.452,0.438,0.339,0.417,0.36,0.19,0.0912,0.14,0.399,0.424,0.0821
